From the supplement of paper PMC6555819

Experiments:
Test in all cases: PBM binding z-score (relative to random genomic background probes); higher = stronger binding; sequences stand for … in GC…GCGATTGACAGCGTAGAATGAAGG
[1] = test system: PPARg:RXRa DBDmut IVT, anti-RXR (DBD mutation: RXRa K156A/R161A, NR concentration 270 nM, RXRa partner concentration 90 nM)
In short: (§1)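 Probes were double-stranded and carried 34-nt variable regions with direct-repeat seeds, single-nucleotide variants, half-site ablations and random human genomic background sequences, printed on custom Agilent 4×180K protein-binding microarrays. Arrays were incubated 1 h with ligand-free nuclear receptor dimers in PBS pH 7.4, 2% milk, 0.02% Triton X-100, 1 mM DTT, 0.2 mg/mL BSA and 0.4 mg/ml salmon testes DNA. Antibodies against each partner (one per run) detected binding, and scanned fluorescence was regression-normalized. Binding z-scores use the random background probes as reference.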

[2] = test system: PPARg:RXRa IVT, anti-PPARg (NR concentration 270 nM, RXRa partner concentration 90 nM)
In short: as §1

[3] = test system: PPARg DBDmut:RXRa IVT, anti-PPARg (DBD mutation: PPARg1 K132A/R137A, NR concentration 270 nM, RXRa partner concentration 90 nM)
In short: as §1

[4] = test system: PPARg DBDmut IVT, anti-PPARg (DBD mutation: PPARg1 K132A/R137A, NR concentration 270 nM)
In short: as §1

[5] = test system: PPARg homodimer (NR concentration 180 nM)
In short: as §1

[6] = test system: PXR:RXRa (NR concentration 270 nM, RXRa partner concentration 90 nM)
In short: as §1

[7] = test system: PXR homodimer (NR concentration 270 nM)
In short: as §1

[8] = test system: RARa:RXR (NR concentration 270 nM, RXRa partner concentration 90 nM)
In short: as §1

[9] = test system: RARa homodimer (NR concentration 270 nM)
In short: as §1

[10] = test system: RARb:RXRa (NR concentration 270 nM, RXRa partner concentration 90 nM)
In short: as §1

[11] = test system: RARb homodimer (NR concentration 270 nM)
In short: as §1

[12] = test system: RARg:RXRa (NR concentration 270 nM, RXRa partner concentration 90 nM)
In short: as §1

[13] = test system: RARg homodimer (NR concentration 270 nM)
In short: as §1

[14] = test system: RXRa DBDmut IVT, anti-RXR (DBD mutation: RXRa K156A/R161A, NR concentration 90 nM)
In short: as §1

[15] = test system: RXRa homodimer (NR concentration 180 nM)
In short: as §1

[16] = test system: THRa:RXRa (NR concentration 90 nM, RXRa partner concentration 90 nM)
In short: as §1

[17] = test system: THRa homodimer (NR concentration 90 nM)
In short: as §1

[18] = test system: VDR homodimer (NR concentration 270 nM)
In short: as §1

Row | Sequence | PBM binding z-score [1] | PBM binding z-score [2] | PBM binding z-score [3] | PBM binding z-score [4] | PBM binding z-score [5] | PBM binding z-score [6] | PBM binding z-score [7] | PBM binding z-score [8] | PBM binding z-score [9] | PBM binding z-score [10] | PBM binding z-score [11] | PBM binding z-score [12] | PBM binding z-score [13] | PBM binding z-score [14] | PBM binding z-score [15] | PBM binding z-score [16] | PBM binding z-score [17] | PBM binding z-score [18]
1 | CCTCGGAGCACAACAGGAGGTCAGAGCTGCCAGA | -0.234 | 0.244 | -0.72 | -1.62 | 1.23 | 1.56 | 0.0895 | 2.01 | 0.0401 | 1.74 | 2.86 | 1.9 | 1.65 | -0.138 | 1.74 | 1.91 | 0.301 | 0.485
2 | ACTCGGAGGAGAAAGGTCAGAGCTACGCCAGTGA | 0.262 | 1.73 | -0.454 | -0.291 | 2.29 | 3.09 | 0.0761 | 3.7 | 1.26 | 3.93 | 4.21 | 4.22 | 4.04 | 0.158 | 4 | 2.36 | -0.0607 | 0.437
3 | CGTACTAGGTCAGAACAGGACAGTGAAGGATGAT | 6.87 | 6.46 | 1.58 | 0.904 | 1.06 | 1.05 | 0.324 | 1.26 | 0.637 | 3.05 | 2.2 | 2.5 | 3.38 | 0.907 | 0.946 | 3.33 | 0.353 | 0.141
4 | CAAACTAGGTCAAGAGATCAAAGTCCGCTTCCCG | 8.62 | 8.28 | 2.03 | 2.4 | 2.15 | 1.51 | 0.0869 | 2.57 | 0.821 | 3.92 | 3.07 | 4.48 | 4.39 | 1.59 | 3.3 | 2.63 | 0.798 | 0.64
5 | CCGACTGGGGCATAAGGTTAGCATAAGCCAGCCC | 3.03 | 2.86 | -1.39 | -1.75 | -0.109 | -0.447 | -0.542 | 0.115 | -0.345 | 1.12 | 1.26 | 0.672 | 0.69 | -0.721 | 0.224 | 1.01 | 0.298 | -0.543
6 | AAAATGAGGTTACCAAAGATCAGGGAAACGCTTG | 4.97 | 4.33 | 2.73 | 0.928 | 0.63 | 1.71 | 0.241 | 2.47 | -0.123 | 2.31 | 0.885 | 2.37 | 1.81 | 1.54 | 2.93 | 3.06 | 0.766 | 0.152
7 | TAGCCTAGATCAGATCGGGCCAGTATACGCTATA | -0.0973 | 0.607 | -0.736 | -0.528 | -1.3 | -0.794 | -1.1 | -0.901 | -1.23 | -1.19 | -1.29 | -0.519 | -0.508 | -1.09 | -0.577 | 0.52 | -1.58 | -1.04
8 | TCTGCTACGTCAGTTGGTCAGCTAACGAGCTGCC | 0.19 | -0.135 | 0.134 | 0.236 | -2.23 | -0.876 | -1.18 | -0.819 | -1.96 | -0.0758 | -0.763 | -0.688 | -0.884 | 0.0505 | -0.761 | -1.71 | -0.995 | -1.44
